Results: PubChem BioAssay
Unmarked numbers belong to inactive results. How the calls were made is not given here.

Experiment: inhibitors of hydroxyurea-induced Chk1 phosphorylation, primary screen, imaging, HeLa, phospho-Chk1 antibody, percent positive cells (AID 1186)
Conditions: hydroxyurea-induced phospho-Chk1 immunofluorescence imaging, higher = more signal

| Structure (SMILES) | z-score |
| --- | --- |
| CCCC[C@@H]1C[C@H]1[C@@H](NC(=O)c1ccco1)c1ccc(-c2ccccc2)cc1 | 0.353 |
| O=C1O[C@@H](c2ccccc2)[C@@H](c2ccccc2)N2[C@@H](c3ccccc3OCCO)[C@]3(C(=O)Nc4ccc(C#CC5=CCCCC5)cc43)[C@@H](C(=O)N3CCCCCCC3)[C@H]12 | -0.0478 |
| O=C1NC(=O)C2C1C=CC(C(O)c1cccs1)N2Nc1ccc(Cl)cc1Cl (stereo unspecified) | -0.266 |
| COC(=O)[C@]1(CCC(=O)OC(C)(C)C)N=C(c2ccc(OCCCO)cc2)O[C@@H]1c1ccccc1CN=[N+]=[N-] | 0.121 |
| COc1ccc(C(=O)Nc2ccc(CN3C(=O)[C@]4(O[C@H](CCO)[C@@H]([Si](C)(C)c5ccc(OC)cc5)[C@@H]4C)c4ccccc43)cc2)cc1 | -0.02 |
| CC1(C)C2C=C(C(O)C3C=CC4C(=O)NC(=O)C4N3Nc3ccc(Cl)cc3Cl)C[C@@H]1C2 (stereo partly specified) | 0.955 |
| C=C(COC)C(=O)CC[C@@H](OC(C)=O)c1ccc(CO)o1 | 0.293 |
| COC(=O)c1c(CC[C@@H](CO)NC(=O)NCCn2cc(C3(O)CCCC3)nn2)oc(C(C)=O)c1C(=O)OC | 0.0528 |
| C=C(C(=O)CC[C@@H](OC(=O)c1cccnc1)c1ccccc1OCCO)C(C)C | 0.434 |
| CCOC(=O)C[C@H]1[C@H](OC(=O)c2ccc(C(=O)c3ccccc3)cc2)[C@@H](NC(=O)c2ccccc2)c2cc(OCCCO)ccc2N1C(=O)c1ccc2ccccc2n1 | 0.193 |
| COc1cc(NN2C(C(O)c3ccco3)C=CC3C(=O)N(c4ccccc4)C(=O)C32)cc(OC)c1OC (stereo unspecified) | 0.153 |
| COCCCNC(=O)[C@@]1(C)c2ccccc2C(=O)N(C(C)C)[C@H]1c1ccc(CO)cc1 | -0.123 |
| COc1cc2c(cc1OC)CN(C(=O)[C@@H]1[C@H]3C(=O)O[C@H](c4ccccc4)[C@H](c4ccccc4)N3[C@H](c3ccc(O)cc3)[C@@]13C(=O)Nc1ccccc13)CC2 | -0.478 |
| O=C(NC1CC1)[C@@H]1c2ccccc2C(=O)N(Cc2ccccc2Cl)[C@H]1c1ccc(CO)cc1 | -0.825 |
| O=C1c2ccccc2[C@](Cc2ccccc2I)(C(=O)NCC(F)(F)F)[C@H](c2ccc(CO)cc2)N1Cc1ccccc1Cl | -0.151 |
| Cc1ccc(S[C@]2(C(=O)O)CC(=O)N(C(C)C)[C@@H]2c2ccc(CO)cc2I)cc1 | -0.366 |
| COc1ccc(C#Cc2ccc3c(c2)[C@]2(C(=O)N3)[C@H](C(=O)NC[C@H](O)c3ccccc3)[C@H]3C(=O)O[C@H](c4ccccc4)[C@H](c4ccccc4)N3[C@@H]2c2ccc(O)cc2)cc1 | -0.371 |
| COC(=O)[C@@]1(Cc2ccc(F)cc2)[C@H]2c3cc(C(=O)N4CCCC4)n(Cc4ccc(S(C)(=O)=O)cc4)c3C[C@H]2CN1C(=O)c1ccccc1 | 0.396 |
| O=C1C2C=CC(C(O)c3cccc4ccccc34)N(Nc3ccccc3F)C2C(=O)N1c1ccccc1 (stereo unspecified) | 0.228 |
| CCCC[C@@H]1C[C@H]1[C@@H](NC(=O)c1ccco1)c1ccccc1C(F)(F)F | 0.445 |
| CC(C)NC(=O)[C@@]1(c2ccc([N+](=O)[O-])cc2)CC(=O)N(C2CCCCC2)[C@@H]1c1ccc(CO)cc1I | 0.1 |
| C=CCOC(=O)[C@H]1[C@@H]2C(=O)O[C@@H](c3ccccc3)[C@@H](c3ccccc3)N2[C@@H](c2ccc(OCCOC(=O)[C@H]3C[C@H]4C(=O)N[C@@H](CCCCNC(C)=O)C(=O)N4[C@H]3c3ccc(O)cc3)cc2)[C@]12C(=O)Nc1ccc(I)cc12 | -0.484 |
| Cc1ccc(S[C@]2(C(=O)NC3CC3)CC(=O)N(Cc3ccccc3)[C@@H]2c2ccc(CO)cc2I)cc1 | 0.327 |
| CC1CC/C=C\[C@H]2OC34C=CCN(C(C)(C)C)C(=O)[C@H]3N(CCO)C(=O)[C@@H]4C2C(=O)O1 (stereo partly specified) | -0.878 |
| C=CCC(OC(C)=O)[C@@H]1[C@@H](N(Cc2ccc(-c3ccccc3)cc2)C(=O)Cc2ccc(OC)cc2)c2cc(OCCCO)ccc2N1C(=O)Cc1ccc2ccccc2c1 (stereo partly specified) | 0.802 |
| COC(=O)C(CC#Cc1ccc2c(c1)[C@]1(C(=O)N2)[C@H](C(=O)Nc2nc3ccccc3s2)[C@H]2C(=O)O[C@H](c3ccccc3)[C@H](c3ccccc3)N2[C@@H]1c1ccc(O)cc1)C(=O)OC | -0.558 |
